Growth data for 40 molecules are collected here from PubChem BioAssay (NCI).

SMILES strings stand for the structures. The panel holds about 83,000 compounds, 20% with a hit somewhere; the sample as a whole holds those more often.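 Method: cells in 96-well plates; compound added at one concentration; 48 h incubation; percent growth measured; values under 10 scored active.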 A number with no mark means an inactive call. Activity calls are given as the source filed them.

The assay concerns EKVX NSCLC. Nature of the assay: NCI-60 one-dose screen, 48 h (100 = growth as untreated, 0 = no growth, -100 = all killed). As to conditions: 10 µM unless noted. How it is done:
Growth inhibition of the EKVX human Non-Small Cell Lung tumor cell line is measured as a screen for anti-cancer activity. Cells are grown in 96 well plates and exposed to the test compound for 48 hours. Compounds are tested at a single concentration, which is 10^-5 M for most compounds. The reported endpoint is percent growth (GI% or GIPRCNT), where numbers from 0 - 100% represent growth inhibition, and numbers from -100% - 0 represent cell death. For example, a value of 40 represents 60% growth inhibition. A value of 0 means no net growth occurred over the course of the experiment. A value of -40 indicates 40% of cells at the beginning of the experiment died by the end of the experiment. A value of -100 means all cells are dead at the end of the experiment.
NCI-60 Human Tumor Cell Lines Screen was performed using the standard one-dose NCI protocol, which is described in more detail at https://dtp.cancer.gov/discovery_development/nci-60/default.htm.
Compounds with GIPRCNT values below 10 were considered active. Activity score was based on GIPRCNT using the following formula: […]
Score is 0 for GIPRCNT values of 100 or above, 50 for GIPRCNT values of 0, and 100 for GIPRCNT values of -100.
For `C=CC(=O)Nc1cccc(-c2nc(SC)nc(Nc3cccc(OC)c3)c2C#N)c1`, the growth is 72%.

For `COc1ccc(S(=O)(=O)N2CCCCCC2)cc1NC(=O)c1[nH]c(C)c2c1CCCCC2=O`, the growth was 38.4%.

As for `CN1CCN(c2nc(NCCCCNc3ccnc4cc(Cl)ccc34)c3ccccc3n2)CC1`, the growth is 80.7%.

Consider `O=S(=O)(Nc1ccc(I)cc1F)c1ccc(-c2cnc(C3CC3)o2)cc1`, for which the growth was 68.5%.

For `CCc1nc(N)nc(N)c1C#CC(C)c1ccc(-c2ccncc2)cc1Cl` (stereo not given), the growth was 25%.

Consider `COc1ccc(N=Nc2nccs2)c(O)c1`, for which the growth was 30.9%.

Take `CCCCC(=O)OCC1OC(n2cnc3c(=S)nc[nH]c32)C(OC(=O)CCCC)C1OC(=O)CCCC` (stereo not given): the growth is 31.3%.

On to `O=C1c2cc3c(cc2-c2c1c1ccc(F)cc1c(=O)n2C[C@H](O)[C@@H](O)[C@H](O)CO)OCO3`, for which the growth was 13%.

As to `N#CN1CCC[C@H]1C(=O)N1CCc2c(-c3[nH]nc4ncccc34)cccc21`, the growth is 14.6%.

As for `Cc1ccc(NC(=O)C2CCC(CN3CCN(C)CC3)CC2)cc1Nc1nccc(-c2cccnc2)n1` (stereo not given), the growth was 97.6%.

For the molecule `Cc1cc(N2CCN(C)CC2)nc(NC2CCCC(Nc3ccnc4cc(Cl)ccc34)C2)n1` (stereo not given), the growth is 34.4%.

Turning to `CN(Cc1cc(Cl)cc(Cl)c1O)Cc1cc(Cl)cc(Cl)c1O`, the growth was 83.6%.

For `COc1cc(-c2nn(-c3ccc(C(=O)O)cc3)cc2C(=O)O)ccc1O`, the growth was 76.4%.

With `Cc1nc(Nc2ccc(F)c(Cl)c2)sc1C(=O)O`, the growth was 8.63% (active).

Regarding `COC[C@H](C)n1c(C2CCOCC2)nc2cnc3cc(-c4c(C)noc4C)c(OC)cc3c21`, the growth is 59.7%.

For the molecule `COc1cc2nc(N3CCCC3)nc(NCCc3ccccc3)c2cc1OC`, the growth was 59.5%.

As to `O=C1/C(=C(/c2ccccc2)N2CCOCC2)Cc2ccccc21`, the growth was 38%.

For `COc1ccc(C2CC(c3ccc(Cl)cc3)=NN2/C=C2\SC(=S)N(NC(=O)Cc3ccccc3Nc3c(Cl)cccc3Cl)C2=O)cc1` (stereo not given), the growth is 62.2%.

With `CC(=O)Nc1ccc(-n2c(O)c(/C=N/NC(=O)Cc3ccccc3Nc3c(Cl)cccc3Cl)sc2=S)cc1`, the growth is 100%.

In the case of `O=c1cc(CSc2nnc(-c3ccc(F)cc3)o2)c2ccc3ccccc3c2o1`, the growth is 88.7%.

Consider `O=C1c2c(O)cc(O)cc2-c2c(-c3ccc(O)cc3)oc3cc(O)cc1c23`, for which the growth was 62.2%.

For `COc1cc(-c2nn(-c3ccc(Br)cc3)cc2C(=O)O)ccc1O`, the growth is 87.2%.

In the case of `CCCCN(CCCC)CCCn1c(-c2ccccc2)ccc1-c1ccccc1`, the growth was 49.6%.

With `COc1ccc(NC(=O)c2ccc(/C=C/C(=O)c3ncc[nH]3)cc2)cc1`, the growth was 79.8%.

As to `CCOC(=O)c1c(C(=O)OCC)c2cc(-c3ccn4c(C(=O)c5ccccc5)c(C(=O)OCC)c(C(=O)OCC)c4c3)ccn2c1C(=O)c1ccccc1`, the growth was 90.4%.

Consider `COc1cccc(-c2nc3sccn3c2-c2ccnc(NCCCNS(=O)(=O)c3c(Cl)cccc3Cl)c2)c1`, for which the growth is 58.7%.

In the case of `Cc1ccc(C(SCC(N)C(=O)O)(c2ccccc2)c2ccc(C)cc2)cc1` (stereo not given), the growth is 43.1%.

Regarding `CCOC(=O)c1cc(C(=O)c2ccc(O)c(O)c2)n2ccc(-c3ccn4c(C(=O)c5ccc(O)c(O)c5)cc(C(=O)OCC)c4c3)cc12`, the growth is 94.9%.

As for `CC(C)(C)N1CCC1CN` (stereo not given), the growth was 90.1%.

On to `CCc1nnc(CNc2ccc(Cl)cc2)o1`, for which the growth was 91.3%.

In the case of `COc1ccc(SC2c3ccc(C)cc3Oc3nc(N)c(C#N)c(N)c32)cc1` (stereo not given), the growth is -10.8% (active).

Take `CCOc1cc2ncc(C#N)c(Nc3ccc(OCc4cccc(F)c4)c(Cl)c3)c2cc1NC(=O)CCCCC1CCSS1` (stereo not given): the growth was 78.5%.

In the case of `CC1SC(c2ccc(N(C)C)cc2)N(NC(=O)C(O)(c2ccccc2)c2ccccc2)C1=O` (stereo not given), the growth is 93.5%.

On to `NC(CSC(c1ccccc1)(c1ccccc1)c1ccc(Cl)cc1)C(=O)O` (stereo not given), for which the growth is 27.1%.

For `CC(O)CN(CC(C)O)c1ccc2c(c1)Cc1cc([N+](=O)[O-])ccc1-2` (stereo not given), the growth was 74.8%.

As to `COc1cc(-c2nn(-c3ccc(C)cc3)cc2C(=O)O)ccc1O`, the growth is 88.3%.

Take `CN(C)c1ccc(N=Nc2ccc(Br)cn2)c(O)c1`: the growth is 14.3%.

Regarding `N#CN1CC[C@H](C(=O)Nc2cc3cc(C(N)=O)ccc3cn2)C1`, the growth was 2.35% (active).

Regarding `O=C(COc1cccc(/C=C2\COc3ccccc3C2=O)c1)Nc1nccs1`, the growth is 72.2%.

In the case of `COc1cc(C(=O)Oc2ccccc2OC(=O)c2cc(OC)c(OC)c(OC)c2)cc(OC)c1OC`, the growth was 95.7%.
